Source: PubChem BioAssay AID372 (MTDP, 2006)
The whole screen tested about 100,000 compounds, of which about 770 (0.77%) were called active. Only a selection was taken, and actives are over-represented in it overall. Values without a mark were called inactive. No stated cut-off is given here; in the data, active means inhibition above about 50%; inactive means the rest.

Molecular target: Gag-Pol polyprotein (Human immunodeficiency virus type 1 group M subtype B (isolate HXB2)) (UniProt P04585)
Assay: RNase H inhibition, HIV 1 Gag Pol polyprotein, FRET biochemical assay, screening (AID 372)
Details: HIV-1 RT RNase H, FRET RNA/DNA substrate fluorescence; at 10 µM; hits give high values

Row | SMILES | inhibition
1 | COc1ccc(OCCOc2ccc(Br)cc2/C=C2\SC(=S)NC2=O)cc1 | 34%
2 | Oc1[nH]c2ccc(Br)cc2c1N=Nc1ccccn1 | 2%
3 | O=C(Nc1cccc(O)c1)c1cc2nc(-c3ccc(Cl)cc3)cc(C(F)(F)F)n2n1 | 11%
4 | Cn1c(-c2ccc(-c3nc4cnccc4n3C)cc2)nc2cnccc21 | 70% (active)
5 | O=C(Nc1ccc(NC(=O)c2cccs2)cc1)c1ccccc1 | 5%
6 | NC(=O)N=Nc1c(O)[nH]c2ccc(I)cc12 | 5%
7 | Cc1ccc(C)n1-c1ccc(CC(=O)O)cc1 | 47%
8 | CCOc1ccc(C(=O)NC(=S)Nc2ccc([N+](=O)[O-])cc2OC)cc1Cl | 50% (active)
9 | Cc1ccc(C(=O)Nc2ccc(-c3nc4cc(Cl)cc(Cl)c4o3)cc2)cc1 | 11%
10 | COc1ccc(C(C)=O)cc1CSc1cc(C)c2ccccc2n1 | 46%
11 | O=C1NC(=O)N(c2ccc(Br)cc2)C(=O)/C1=C/c1ccco1 | 12%
12 | COc1ccc(Cl)cc1NC(=O)c1ccc(CN(c2ccccc2)S(C)(=O)=O)cc1 | 56% (active)
13 | Cc1nc(SCC(=O)c2ccc(O)c(O)c2)n[nH]1 | 42%
14 | Cc1ccccc1N=Cc1c(O)n(Cc2ccccc2)c(=O)[nH]c1=O | 57% (active)
15 | S=C(NCc1ccccc1)N/N=C/c1cccc(OCc2ccccc2)c1 | 12%
16 | O=c1oc2ccc3ccccc3c2cc1-c1nnc(NCc2ccc(F)cc2)s1 | 60% (active)
17 | COc1ccc(OC)c(CN2CCN(Cc3cccc(Br)c3)CC2)c1 | 5%
18 | C(=NN1CCN(c2ccccn2)CC1)c1cccc(OCc2ccccc2)c1 | 0%
19 | Cc1cc(C=O)c(C)n1-c1ccc(Cl)cc1 | 10%
20 | O=C(Nc1ccc2oc(-c3ccc(F)cc3)nc2c1)c1ccc2c(c1)OCCO2 | 51% (active)
21 | Cc1oc2c(O)c(O)ccc2c(=O)c1-c1ccccc1Cl | 52% (active)
22 | COc1cccc(NC(=O)Nc2nnc(-c3ccccc3SCc3ccccc3F)s2)c1 | 23%
23 | Clc1cc(-c2ccccc2)nc(-c2ccccc2)n1 | 24%

Row | SMILES | inhibition
24 | O=C(Nc1cc(Cl)cc(Cl)c1)c1ccc(-c2ccccc2[N+](=O)[O-])o1 | 59% (active)
25 | Cc1ccc(-n2nc3ccc(NC(=O)c4ccc([N+](=O)[O-])c(C)c4)cc3n2)cc1Cl | 44%
26 | COc1cc(/C=C2/C(=O)NN(c3ccc(C)c(C)c3)C2=O)ccc1O | 25%
27 | O=C(COc1cccc(Cl)c1)N/N=C\c1ccc(O)cc1 | 1%
28 | N=C1S/C(=C\c2ccc(-c3ccccc3F)o2)C(=O)N1c1ccc2c(c1)OCO2 | 30%
29 | CC(=C\c1ccccc1)/C=C1/SC(=Nc2ccc(F)cc2)NC1=O | 13%
30 | COc1cc(C=O)ccc1OCCOc1ccc(Cl)cc1 | 7%
31 | COc1ccc(/C=C2/SC(=S)N(C)C2=O)cc1O | 43%
32 | N#C/C(=C\c1ccccc1OCCOc1ccc([N+](=O)[O-])cc1)C(N)=O | 57% (active)
33 | COc1ccc(C(=O)Nc2ccc(NC(=O)c3ccc(OC)cc3)cc2)cc1 | 16%
34 | Cc1cc2nc(-c3ccc(NC(=O)c4ccc(-c5ccccc5[N+](=O)[O-])o4)cc3)oc2cc1C | 52% (active)
35 | CCOc1ccc(/C=N/N2CCN(Cc3cccc4ccccc34)CC2)cc1OC | 13%
36 | O=C(N/N=C/c1cccc(Cl)c1Cl)c1ccc(O)cc1 | 0%
37 | CCOc1ccc2ccccc2c1/C=C(\C#N)C(=O)NCc1ccco1 | 24%
38 | CS(=O)(=O)N(Cc1ccc(Cl)cc1)c1ccc(C(=O)Nc2cccc(C(F)(F)F)c2)cc1 | 1%
39 | CCOC(=O)c1ccc(-c2ccc(/C=C3\C(=O)N(c4ccc(S(N)(=O)=O)cc4)N=C3C)o2)cc1 | 36%
40 | Cc1cc(=O)oc2cc(OC(=O)CCCOc3ccc(Cl)cc3Cl)ccc12 | 18%
41 | Cc1nnc(C)n1/N=C/c1ccc(O)c(O)c1 | 44%
42 | Cc1cc(-c2ccc(C=C3C(=O)N(C)C(=O)N(C)C3=O)o2)c([N+](=O)[O-])cc1C | 6%
43 | CCOc1ccc(C2=NNC(=O)CC2)cc1 | 10%
44 | CC(NC(=O)/C(C#N)=C/c1ccc(N(C)C)c(Br)c1)c1ccccc1 (centres undefined) | 15%
45 | N=C1S/C(=C\c2cc3c(cc2[N+](=O)[O-])OCO3)C(=O)N1c1ccc(F)cc1 | 55% (active)
46 | O=C(c1ccccc1)c1ccc(NC(=O)c2sc3ccccc3c2Cl)cc1 | 18%

Row | SMILES | inhibition
47 | COc1cccc2c1NC(c1ccc(F)cc1)C1CC=CC21 (centres undefined) | 35%
48 | COc1ccc(CNC(=O)c2ccc(Cl)c(Cl)c2)cc1 | 8%
49 | CCc1c(C)c2ccc(OCc3ccccc3)c(C)c2oc1=O | 16%
50 | O=[N+]([O-])c1ccc(N/N=C/c2cc([N+](=O)[O-])ccc2O)cc1 | 10%
51 | Cc1cc(=O)[nH]c(N/N=C/c2ccc(O)cc2)n1 | 2%
52 | O=C(COc1ccc([N+](=O)[O-])cc1)Nc1ccc2oc(-c3ccccc3F)nc2c1 | 49%
53 | O=C(O)c1ccc(N2C(=O)CC(N3CCN(Cc4ccc5c(c4)OCO5)CC3)C2=O)cc1 (centres undefined) | 12%
54 | COc1cc(C=O)ccc1OCCCCOc1c(C)cc(C)cc1Br | 31%
55 | COc1ccc(C(=O)NC(=S)Nc2ccc(-c3nc4cc(C)ccc4o3)cc2)cc1Br | 21%
56 | N#C/C(=C\c1ccc(I)o1)c1ccccc1 | 41%
57 | Cc1c(C(=O)O)cccc1-n1c(=O)c2cc3c(=O)n(-c4cccc(C(=O)O)c4C)c(=O)c3cc2c1=O | 10%
58 | O=S(NC1CCCCC1)C12CC3CC(CC(C3)C1)C2 (centres undefined) | 2%
59 | Cc1cc(C)c(C#N)c(SCC(=O)Nc2ccc(Cl)cc2)n1 | 1%
60 | O=C1NC(=O)C(=Cc2cccn2-c2ccccc2)C(=O)N1 | 29%
61 | Cc1cc(C)c2oc(-c3ccc(NC(=O)c4cccnc4)cc3O)nc2c1 | 52% (active)
62 | Cc1ccc(Cl)cc1NC(=O)CN(CCc1ccccc1)S(=O)(=O)c1ccccc1 | 16%
63 | Cc1ccc2cc(C)c(NCc3ccccn3)nc2c1 | 6%
64 | COc1ccc(C)cc1NC(=O)C(=O)NCc1ccncc1 | 55% (active)
65 | N#Cc1c(-c2ccco2)c2c([nH]c1=S)CCCC2 | 63% (active)
66 | COc1ccc(-n2cnc(N)c2C(=O)c2cccc([N+](=O)[O-])c2)cc1 | 1%
67 | O=C(Nc1nnc(CSCc2ccc(Cl)cc2Cl)s1)Nc1ccc(Cl)cc1Cl | 33%
68 | O=[N+]([O-])c1ccc(OCCCCN2CCOCC2)cc1 | 9%
69 | C/C(=N\Nc1ccc([N+](=O)[O-])cc1)c1ccc([N+](=O)[O-])o1 | 8%

Row | SMILES | inhibition
70 | O=C(Nc1ccc(-c2nc3ccccc3[nH]2)cc1)c1cc2ccccc2o1 | 51% (active)
71 | COc1ccc(-c2nn(-c3ccccc3)cc2/C=N/NS(=O)(=O)c2ccccc2)cc1 | 15%
72 | c1ccc(CN2CCN(Cc3ccncc3)CC2)nc1 | 3%
73 | O=c1[nH]c(=S)n(-c2ccccc2)c(O)c1/C=C1/C=CC=N1 | 11%
74 | NC1=NC(=O)/C(=C/c2ccc(OC(=O)c3ccc(Cl)c(Cl)c3)cc2)S1 | 18%
75 | Cc1ccc(N2C(=O)c3ccccc3C2=O)cc1C | 5%
76 | Cc1ccc2oc(-c3cccc(NC(=O)Cc4ccc(Cl)cc4)c3)nc2c1 | 42%
77 | C=CCOC(=O)C1=C(C)NC2=C(C(=O)CCC2)C1c1ccc(OCc2ccccc2)c(OC)c1 (centres undefined) | 15%
78 | Cc1ccccc1OCC(=O)Nc1ccc2nn(-c3ccccc3)nc2c1 | 8%
79 | COc1ccccc1CC(=O)Nc1ccc(F)cc1 | 10%
80 | O=C(N/N=C/c1ccc(Cl)c([N+](=O)[O-])c1)c1cc2ccccc2o1 | 59% (active)
81 | CCN(CC)c1ccc(C=Nc2ccccc2C(=O)Nc2ccccc2)c(O)c1 | 5%
82 | Cc1cccc(C(=O)NN=C2CCCCC2)c1 | 7%
83 | O=C(Nc1ccc(-c2ccc(Cl)cc2)cc1)C1CC1 | 6%
84 | COc1ccccc1NC(=O)C(=O)NCc1ccccc1 | 27%
85 | O=C(COc1ccc(Cl)cc1)Nc1ccc2oc(-c3ccccc3)nc2c1 | 16%
86 | O=C(Nc1ccc(F)c(Cl)c1)c1ccncc1 | 7%
87 | CC1=NN(c2ccc(C)cc2)C(=O)/C1=C/c1ccc(-c2ccc(Cl)c(C(=O)O)c2)o1 | 24%
88 | O=C(NC(=S)Nc1ccc(Cl)cn1)c1cccc(F)c1 | 13%
89 | Cc1cccc(-c2nc3cc(NC(=O)Cc4ccccc4)ccc3o2)c1 | 12%
